Assay results reported in PubChem BioAssay (NCI).
This is part of a sample that, as a whole, favours compounds with a hit. Of some 79,000 tested, about 15% had one in any assay. Rule as the data show it: active = growth inhibition above about 70%; inactive = the rest.

Experiments:
[1] = NCI Yeast Anticancer Drug Screen. Data for the rad50 strain (AID 155);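 also: 0% = growth of vehicle-only cultures of the same strain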; conditions: S. cerevisiae rad50 strain growth inhibition; at 50.0 µM; active compounds read high
Summary of the method: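 A DNA repair-deficient yeast mutant serves as the test organism; compound-induced growth inhibition is calculated against vehicle-treated cells.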

[2] = NCI Yeast Anticancer Drug Screen. Data for the mec2-1 strain (AID 157); conditions: S. cerevisiae mec2-1 strain, at 50.0 µM, active compounds read high
Summary of the method: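 Growth inhibition is read against vehicle-treated controls after compound exposure of the mec2-1 yeast strain, which is defective in DNA damage repair or cell cycle control.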

[3] = NCI Yeast Anticancer Drug Screen. Data for the sgs1 mgt1 strain (AID 161);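 also: 0% = growth of cultures given vehicle only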; conditions: S. cerevisiae sgs1 mgt1 strain, at 50.0 µM, active compounds read high
Summary of the method: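 Yeast cells carrying a defined DNA-repair defect were exposed to test compounds. Growth inhibition was measured relative to vehicle-treated controls.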

[4] = NCI Yeast Anticancer Drug Screen. Data for the cln2 rad14 strain (AID 165);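 also: 0% = growth equal to vehicle treated cultures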; conditions: S. cerevisiae cln2 rad14 strain, at 50.0 µM, active compounds read high
Summary of the method: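 Growth inhibition, relative to vehicle-treated controls, is the read-out. The test organism is a yeast strain with defined genetic alterations, cln2 rad14.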

[5] = NCI Yeast Anticancer Drug Screen. Data for the bub3 strain (AID 167); conditions: S. cerevisiae bub3 mutant strain, at 50.0 µM, active compounds read high
Summary of the method: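 Inhibition values come from growth of compound-treated mutant yeast normalised to vehicle-treated controls.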

[6] = NCI Yeast Anticancer Drug Screen. Data for the mlh1 rad18 strain (AID 175); conditions: S. cerevisiae mlh1 rad18 strain growth inhibition; at 50.0 µM; active compounds read high
Summary of the method: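 Cells of a genetically altered yeast strain, deficient in DNA damage repair, were treated with compound. Their growth was then compared with that of vehicle-treated cultures to give inhibition.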

Measured: growth inhibition

C=C(NC(C)=O)C(=O)CCC(N)=O
inactive: [1] -0.75% | [2] -0.7% | [3] -7.5% | [4] 1.75% | [5] 4.75% | [6] -53.7%

CS/C(=N/N=C/c1ccc2ccccc2n1)SS/C(=N/N=C\c1ccc2ccccc2n1)SC
inactive: [1] -8.05% | [2] 13.8% | [3] -12.4% | [4] -19.9% | [5] -0.3% | [6] -39.9%

CC(C)=CCC/C(C)=C/c1cc(C(=O)O)c2c(ccc3ccccc32)n1
inactive: [1] 9.6% | [2] 10.5% | [3] 6.7% | [4] 11.3% | [5] 25.1% | [6] 14.3%

C1=Cc2nc1c(-c1ccncc1)c1ccc([n-]1)c(-c1ccncc1)c1nc(c(-c3ccncc3)c3ccc([n-]3)c2-c2ccncc2)C=C1.[Zn+2]
inactive: [1] -20.6% | [2] -9.45% | [3] -8.95% | [4] 15.7% | [5] 18.9% | [6] -3.65%

CN(C)c1ccc(/C=C/c2ccnc3c(N)cccc23)cc1
inactive: [1] -3.95% | [2] -8.85% | [3] -14.4% | [4] -12.8% | [5] -10.9% | [6] 3.8%

O=C(CNS(=O)(=O)c1ccccc1)c1ccc(Cl)cc1Cl
inactive: [1] 31.6% | [2] 36.2% | [3] 53% | [4] 22.3% | [5] 54.5% | [6] 53.8%

COc1ccc2c(c1)C1c3ccccc3CCN1CCC2 (configuration not stated)
inactive: [1] 20.8% | [2] 20.9% | [3] -23.1% | [4] 24.1% | [5] -8.4% | [6] 6%

COCCN(C)C(c1ccccc1)C(O)c1ccccc1 (configuration not stated)
inactive: [1] 4.8% | [2] -12.9% | [3] 4.3% | [4] -37% | [5] 4.95% | [6] 4.1%

O=C1/C(=C\c2ccccn2)c2ccccc2N1Cc1ccccc1
inactive: [1] 7.6% | [2] 1.25% | [3] 8.75% | [4] 16.9% | [5] 11.2% | [6] 22.3%

Nc1nc(N)nc(CCC(Br)(Br)Br)n1
inactive: [1] 26.6% | [2] 4.75% | [3] 30.8% | [4] 19.9% | [5] 21.9% | [6] 11.1%

CCOC(=O)C1C(C)=CC(=O)CC1C (configuration not stated)
inactive: [1] 19.8% | [2] 1.65% | [3] 21.9% | [4] -4.8% | [5] 4.5% | [6] 4.45%

C1CCSCCCCSCCCCSCCCCSC1
inactive: [1] 20.4% | [2] 18% | [3] 23.4% | [4] 6.5% | [5] 16.9% | [6] 35.8%

[Cl][Pt+2][Cl].[NH-]C1CCC1[NH-] (configuration not stated)
inactive: [1] 4.7% | [2] -9.3% | [3] -12% | [4] -24.4% | [5] -4.1% | [6] 10.5%

COc1ccc(COC(=O)Nc2ccccc2Cl)cc1
inactive: [1] 5.85% | [2] -9.45% | [3] -4.9% | [4] -6.9% | [5] 17% | [6] -6.35%

Cc1onc(-c2ccccc2)c1NC(=O)OCc1ccc(-c2cc(C(F)(F)F)cc(C(F)(F)F)c2)o1
inactive: [1] -0.4% | [2] -14.9% | [3] -2.65% | [4] 9.7% | [5] 4.4% | [6] 11.8%

NC(=O)OCC1CCCCC1OC(N)=O (configuration not stated)
inactive: [1] 26.1% | [2] -17.4% | [3] -14.4% | [4] -92.7% | [5] -2.6% | [6] -10.4%

Cc1c(-c2ccccc2)nnn1-c1ccc(F)c(Cl)c1
inactive: [1] -16.4% | [2] -27.1% | [3] -8.75% | [4] -10.4% | [5] 6.95% | [6] -12.4%

OC1CCCSC1 (configuration not stated)
inactive: [1] 18.1% | [2] -15.9% | [3] 12.8% | [4] 4.75% | [5] 16.6% | [6] 27.9%

C#CC1(O)c2ccccc2C(=O)c2ccccc21
inactive: [1] -1.05% | [2] -7.85% | [3] -7.65% | [4] -7.35% | [5] 6.7% | [6] -2.35%

CCN(CC)C(=S)Oc1cc(C)nc(SCC(=O)c2ccc(Cl)cc2)n1
inactive: [1] 22.6% | [2] -18.8% | [3] 41.2% | [4] 29.2% | [5] 30.8% | [6] 28.4%

CC1=C(O)CC(=O)C1
inactive: [1] -14% | [2] -8.8% | [3] -6.9% | [4] 0.2% | [5] 6.4% | [6] -9.45%

Oc1ccc(Br)cc1C(=S)N1CCOCC1
inactive: [1] 9.3% | [2] 18.4% | [3] 4.45% | [4] 3.6% | [5] -10.1% | [6] 37.2%

O=C(Nc1ccn(CCOC(=O)c2ccccc2)c(=O)n1)c1ccccc1
inactive: [1] -9.4% | [2] -21.3% | [3] 22.8% | [4] 14.6% | [5] 23.7% | [6] 47.6%

Nc1ccc2nnn(OC3CCCC3)c2c1
inactive: [1] 40.2% | [2] 13.9% | [3] 3.55% | [4] 9.4% | [5] -4.05% | [6] 0.4%

O=C1CC(=O)N(CCc2ccccc2)S(=O)(=O)N1CCc1ccccc1
inactive: [1] -8.9% | [2] -21.4% | [3] -14.2% | [4] 30.4% | [5] -15.2% | [6] -32.8%

Cc1ccc2c(c1)CN(C)CO2
inactive: [1] -15% | [2] 6.45% | [3] 5.6% | [4] -51.4% | [5] -18.1% | [6] -24.1%

O=C1C=C(C2=CC(=O)C(=O)c3ccccc32)c2ccccc2C1=O
inactive: [1] 27.5% | [2] 9.45% | [3] 6.55% | [4] -5% | [5] 53.1% | [6] 35.2%

O=C(O)COc1c(Cl)cc(Cl)c2cccnc12
inactive: [1] 28.9% | [2] -3.85% | [3] -15.7% | [4] -16.9% | [5] -63.2% | [6] -4.45%

CN(C)CCNC(=O)c1cccc2nc3c(C(=O)NCCN(C)C)cccc3nc12
inactive: [1] -11.7% | [2] -20.4% | [3] -46.6% | [4] -33.7% | [5] -34.1% | [6] -40.5%

OC1CCC(C#CC#CC2CCC(O)CC2)CC1 (configuration not stated)
inactive: [1] 2.05% | [2] -34.2% | [3] 3.05% | [4] 2.25% | [5] -23.7% | [6] -1.7%

O=c1[nH]c2cc(Cl)ccc2nc1/C=C(\O)c1cccc(O)c1
inactive: [1] -3.45% | [2] -5.05% | [3] -8.45% | [4] -4.35% | [5] -4.45% | [6] 10.2%

C/C=C1/CN2CCc3c([nH]c4ccccc34)C2CC1C(Cc1c[n+]2c(c3[nH]c4ccccc4c13)CC1C(C(=O)OC)=COC(C)C1C2)C(=O)OC (configuration not stated)
inactive: [1] 13.4% | [2] -25.6% | [3] -21.4% | [4] 17.1% | [5] -22.2% | [6] -12.3%

CCCCC1(O)c2ccc3ccccc3c2C(O)(CCCC)c2cccc(-c3ccccc3)c21 (configuration not stated)
inactive: [1] 24.1% | [2] -0.05% | [3] 10.2% | [4] -1.75% | [5] -3.15% | [6] 38.8%

CC1(c2ccccc2)CCN(C2CC2)CO1 (configuration not stated)
inactive: [1] 34.6% | [2] 15.2% | [3] 51.6% | [4] 45.2% | [5] 48.5% | [6] -52%

OCC1CC1c1ccccc1 (configuration not stated)
inactive: [1] -4.75% | [2] -0.65% | [3] -6.4% | [4] 10.5% | [5] 10.7% | [6] 5.55%

COC(=O)C(=O)c1c(C(=O)OC)nc2nnc(N)n2c1-c1ccc(OC)cc1
inactive: [1] -13.4% | [2] 0.6% | [3] -0.5% | [4] -26.5% | [5] 8.2% | [6] -14.9%

Cc1ccc2ccccc2c1[N+](=O)[O-]
inactive: [1] 43.5% | [2] 5% | [3] 37.3% | [4] 17.1% | [5] 21.6% | [6] 36.5%
